# Test results taken from PubChem BioAssay AID778 (Sanford-Burnham Center for Chemical Genomics, 2007).
# Among all 96,000 compounds or so, about 20,000 (21%) were called active.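 How the source made its calls: active means CYP2C19 inhibition above a set limit at 5 µM in the primary screen (cut at about 50% in these data); inactive means the rest.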 Not all results are given here.
# Target: Cytochrome P450 2C19 (Homo sapiens) (UniProt P33261)
# Experiment: blockers of cytochrome P450 2C19 activity – biochemical, luminescence, ADME assay, primary screen (AID 778);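 further: plate controls were negative control wells for no effect and 2.5 mM tranylcypromine positive control for full effect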
# Conditions: CYP2C19 Supersomes, luciferin-H EGE luminescence, 30 min; at 5 µM; active compounds read high
# Chain of Cytochrome P450 2C19 (Homo sapiens) (P33261 whole entry, looked up): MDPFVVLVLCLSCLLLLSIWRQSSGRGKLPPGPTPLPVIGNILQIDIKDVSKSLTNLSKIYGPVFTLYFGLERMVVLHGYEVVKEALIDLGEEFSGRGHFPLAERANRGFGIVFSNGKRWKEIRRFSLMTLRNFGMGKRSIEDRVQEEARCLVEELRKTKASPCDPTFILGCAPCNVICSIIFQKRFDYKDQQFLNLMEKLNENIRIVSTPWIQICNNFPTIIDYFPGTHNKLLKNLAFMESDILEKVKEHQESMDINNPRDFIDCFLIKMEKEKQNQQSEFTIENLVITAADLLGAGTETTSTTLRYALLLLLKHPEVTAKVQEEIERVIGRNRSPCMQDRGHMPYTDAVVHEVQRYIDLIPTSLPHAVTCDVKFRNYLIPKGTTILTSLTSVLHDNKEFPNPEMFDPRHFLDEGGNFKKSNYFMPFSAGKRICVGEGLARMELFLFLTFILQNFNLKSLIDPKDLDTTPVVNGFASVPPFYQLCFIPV
row,SMILES,inhibition
1,Cc1cccc(N(CC(=O)N=Nc2c(O)[nH]c3ccccc23)S(C)(=O)=O)c1C,33.6% (inactive)
2,Cn1c(SCC(=O)N2CCOCC2)nnc1-c1ccc(NC(=O)c2ccccc2F)cc1,2.8% (inactive)
3,O=C(CC1OC(=O)c2ccccc21)NC1CCCCC1 (centres undefined),-5.7% (inactive)
4,COc1ccc(N(CC(=O)NC2CCCCC2)S(=O)(=O)c2c(C)[nH]c(=O)[nH]c2=O)cc1,11.3% (inactive)
5,COc1ccc(C(=O)Nc2ccc3c(c2)OCO3)cc1OC,39.8% (inactive)
6,O=C(Cn1c(-c2ccc(Cl)cc2)noc1=O)N1CCN(c2ccccc2F)CC1,12.6% (inactive)
7,COc1ccc(-c2noc(CN(C)S(=O)(=O)c3ccc(C)cc3)n2)cc1,40.2% (inactive)
8,COC(=O)C1(S(=O)(=O)C2(C(=O)OC)CCCC2)CCCC1,65.4% (active)
9,O=S1(=O)C=C(SCCN2CCCC2)c2ccccc21,28.3% (inactive)
10,CCCc1ccc(-c2csc(NC(=O)Cc3cccs3)n2)cc1,28% (inactive)
11,COc1ccc(Cl)cc1NC(=O)c1oc(C)nc1C,-9% (inactive)
12,COc1ccc(OCc2ccc(-c3nc4ccccc4c(=O)n3N)o2)cc1,51.4% (active)
13,CCCCCOC(=O)c1ccc(N2C(=O)C3C4C=CC(C4)C3C2=O)cc1 (centres undefined),-13.5% (inactive)
14,COc1ccccc1-c1c(C)nn2c(C)c(C(C)=O)cnc12,55% (active)
15,CCN1CCN(C(c2cccnc2)c2cc(Cl)c3cccnc3c2O)CC1 (centres undefined),17.2% (inactive)
16,Cc1cccc(NC(=O)Nc2cccc(Oc3c(F)c(F)c(F)c(F)c3F)c2)c1,0.7% (inactive)
17,O=C(NCCCN1CCOCC1)c1cnn2c(-c3ccccc3)cc(-c3ccccc3)nc12,-3.7% (inactive)
18,Cc1ccc(S(=O)(=O)N(C)C2(C)CCS(=O)(=O)C2)cc1 (centres undefined),18.3% (inactive)
19,O=C(O)c1cc2ccccc2c(=O)s1,15.6% (inactive)
20,COc1ccc(C(C(O)C(=O)c2c[nH]c3ccccc23)N2CCN(c3ccccc3)CC2)cc1 (centres undefined),28.5% (inactive)
21,COc1ccc(-c2cc(C(=O)NC(C(=O)O)C(C)C)c(C)o2)cc1OC (centres undefined),6.4% (inactive)
22,CCOc1ccc(S(=O)(=O)n2ccnc2)c2ccccc12,66.5% (active)

row,SMILES,inhibition
1,CCOc1ccc(N(CC(=O)OC)S(=O)(=O)c2c(C)noc2C)cc1,50.6% (active)
2,O=c1c([N+](=O)[O-])cc(C(F)(F)F)cn1Cc1cccc(Cl)c1,24.2% (inactive)
3,Cc1ccsc1/C=C1\SC(N2CCOCC2)=NC1=O,29% (inactive)
4,Cc1c(NC(=O)CSc2cccc3cccnc23)c(=O)n(-c2ccccc2)n1C,-13.9% (inactive)
5,CCC1CCCCN1CCNC(=O)c1[nH]c(C)c(C(C)=O)c1C (centres undefined),2.4% (inactive)
6,CN(C)S(=O)(=O)c1ccc(N2CCCC2)c(C(=O)NCc2ccccc2)c1,62.4% (active)
7,O=C(Nc1ccc(Cl)cc1)c1cc2nc(C3CC3)cc(C(F)(F)F)n2n1,-6.4% (inactive)
8,Cc1ccc(-c2nnn(CC(=O)N(CCO)C(C(=O)NC(C)(C)C)c3ccncc3)n2)cc1 (centres undefined),74% (active)
9,CCOc1ccc(Nc2nc(Cc3nnc(SCC(=O)NC4CCCC4)n3C)cs2)cc1,53.4% (active)
10,N=C(N)SCc1cccc2ccccc12,-3.6% (inactive)
11,Cc1ccc(S(=O)(=O)NCC(C)NS(C)(=O)=O)cc1 (centres undefined),16.9% (inactive)
12,N=c1c2c3c(sc2ncn1N)CCCCC3,-16% (inactive)
13,CCOC(=O)c1sc(NC(=O)CCN2CCOCC2)c(C(=O)OCC)c1C,35.2% (inactive)
14,CCOC(=O)C1=C(CSc2nccn2C)NC(=O)NC1c1ccc(OC)cc1 (centres undefined),31.3% (inactive)
15,CNC(=O)/C(=C\C=C\c1ccccc1)NC(=O)c1ccc([N+](=O)[O-])cc1,23.9% (inactive)
16,O=C(Nc1cccc2ccccc12)N1CCN(Cc2ccc3c(c2)OCO3)CC1,35.2% (inactive)
17,O=C(CN1C(=O)C2C3C=CC(C3)C2C1=O)NCC1COc2ccccc2O1 (centres undefined),0.4% (inactive)
18,COCCCNC(=O)COc1cc(C)c(Cl)c(C)c1,86.2% (active)
19,COC(=O)c1ccc2c(=O)n(CC3CCCO3)c(=S)[nH]c2c1 (centres undefined),-6.3% (inactive)
20,COc1ccc(-c2cc(C(=O)NCc3ccco3)no2)cc1OC,-19.3% (inactive)
21,COc1ccc(C(c2nnnn2Cc2cccs2)N2CCN(c3ccccc3)CC2)cc1OC (centres undefined),69.8% (active)
22,CCOC(=O)CCc1c(C)c2ccc(OCc3nn[nH]n3)c(C)c2oc1=O,0% (inactive)

row,SMILES,inhibition
1,CCCCCCOc1ccc(OC(=O)c2cccnc2)cc1,20.8% (inactive)
2,CCc1cc(Br)ccc1NC(=O)C1CCCO1 (centres undefined),30.5% (inactive)
3,Cc1[nH]c2ccccc2c1C(=O)CSCC(=O)O,0.7% (inactive)
4,CCOC(=O)c1cccc(NC(=O)CCc2c(C)nc3ncnn3c2C)c1,2.3% (inactive)
5,CN(C)c1nc2n(c(=O)n1)CCO2,-6% (inactive)
6,COc1ccc(Cl)cc1NC(=O)CN(C)C(=O)CNC(=O)C12CC3CC(CC(C3)C1)C2,67.9% (active)
7,COc1ccc(N2C(=O)CN=C2Nc2cccc(C)c2C)cc1OC,17.1% (inactive)
8,O=C(Nc1ccc(S(=O)(=O)N2CCc3ccccc3C2)cc1)c1ccccc1,0.3% (inactive)
9,CC1=Nn2c(nnc2-c2ccccc2)SC1,-2% (inactive)
10,CCOc1ccc(-c2nnn(CC(=O)N3CCN(c4ccc(F)cc4)CC3)n2)cc1OCC,18.2% (inactive)
11,O=C(Nc1ccc2nc3n(c(=O)c2c1)CCCCC3)c1ccccc1Cl,13.1% (inactive)
12,CC/C(=N\O)C(C)(C)/[N+]([O-])=C/c1ccc(Br)cc1,5.2% (inactive)
13,CCOC(=O)N1CCN(C(=O)c2nn(-c3ccc(C)cc3)c(=O)c3c2c2ccccc2n3C)CC1,-2.9% (inactive)
14,CCOc1ccccc1Oc1cn[nH]c1-c1ccc(OC)cc1O,100% (active)
15,O=C(C(c1ccccc1)c1ccccc1)N1CCN(CC(O)COc2ccccc2)CC1 (centres undefined),41.9% (inactive)
16,CCOc1c2ccc(C(=O)NCc3ccc(OC(F)(F)F)cc3)cc2nn1C,13.9% (inactive)
17,COc1ccc(C(=O)Oc2cc(/C=N/NS(=O)(=O)c3ccc(C)cc3)ccc2OC)cc1,4.8% (inactive)
18,COCCN(CC(=O)Nc1ccccc1C)S(=O)(=O)c1ccc(S(=O)(=O)N2CCCC2)cc1,5.4% (inactive)
19,O=C(CCCN1C(=O)c2ccccc2C1=O)Oc1ccc(Cl)cc1,14.2% (inactive)
20,O=C(c1ccco1)N1CCN(C(=O)c2ccc(COc3ccc(F)cc3)o2)CC1,25.1% (inactive)
